{"source": "paper PMC12136788", "binders": {"B1": {"name": "chr17:26793470:26793471:+_ENSMUSG00000001576_ENSMUST00000167662|mus_hu|FALSE|FALSE (ssRNA)", "RNA": "GGGAGUUCUACAGUCCGACGAUCCGGAGCUUAGAGCCAAAAAUUACAAAUGGCAGAGACUUGAGCUAUCCAUAAGAUAAUUUUAAAAAUCCUUCCACUGGACACUCCCCUUCAUUACAAAAGUAUGCAAACAAUCUUGCUAUACAACAGAGGAUUGAGCAUCA"}, "B2": {"name": "chr10:117127018:117127019:-_ENSMUSG00000020184_ENSMUST00000020408|mus_mus|FALSE|FALSE (ssRNA)", "RNA": "GGGAGUUCUACAGUCCGACGAUCAGAUGGAAAGGACUUCUCACAUACACUUCCAAAGUCCUUCCAAGCGGAGAUUAUUUAAAAUAUAAGGAAAAUAUAAACAGCCAAUGCAAAUUACUUAAAACACAAAUAUAAAAUAAACAACAACAGAGGAUUGAGCAUCA"}, "B3": {"name": "chr2:47387770:47387771:-_ENSG00000143933_ENST00000272298|hu_mus|hu_hu_hu_mus_True|18_38 (ssRNA)", "RNA": "GGGAGUUCUACAGUCCGACGAUCAAGGUUUAAGGACAAUGACAGUAAGAUAAGGGAAGAAAACAUGGAGGAAUGAAGUCCUAAUUACUAUACAUGCAUAUUUUUUUACAGUAGGGGAGAAACCUUUUUUACAGAUAAGUUACACAACAGAGGAUUGAGCAUCA"}, "B4": {"name": "chr14:35182089:35182090:-_ENSG00000165410_ENST00000422678|hu_mus|motif|central (ssRNA)", "RNA": "GGGAGUUCUACAGUCCGACGAUCCUUAAGAUCAAAUGGCACUUGGCUAUUAUUUUAUAGUGGCUUUCCUUCAAGGGAAACGGCAACACUGCCCCCCAGUUUCUCUCCCAGCGUCGAGCGGUCCUUAAUAUCGUCCAAGCCAUUCAACAGAGGAUUGAGCAUCA"}, "B5": {"name": "chr3:58389949:58389950:+_ENSMUSG00000075700_ENSMUST00000107924|mus_hu|FALSE|FALSE (ssRNA)", "RNA": "GGGAGUUCUACAGUCCGACGAUCCAAGAAGAAAACCAUCAUACAUGCAUAAACCUUAUUUUCUUGGCCCCACUGCCAGAUGCUAGGAGCUUGCAUGCCAAAGAAAGCAAAAGGAUCCUUGCCAACAAUUAUUAAGCCUAUUAACAACAGAGGAUUGAGCAUCA"}, "B6": {"name": "chr13:90244479:90244480:+_ENSMUSG00000012422_ENSMUST00000161568|mus_hu|FALSE|FALSE (ssRNA)", "RNA": "GGGAGUUCUACAGUCCGACGAUCCAAAAUGGUGUGCCCAGAGGAAAAGCAAGCACUAUUAAAUAUUAAUGCAAUCCUUAUCAACACAAAUUGAGCCAUUUUAAUAAAAAAGCUAGUCCAAAAAAGGUUCUCAUUCUAUAAAGACAACAGAGGAUUGAGCAUCA"}, "B7": {"name": "chr2:91446484:91446485:+_ENSMUSG00000040549_ENSMUST00000099716|mus_hu|motif|central (ssRNA)", "RNA": "GGGAGUUCUACAGUCCGACGAUCCAAUUUCUCAUCUGCCAUGUGUGUGUUGUAGAUGAGUCUUAGCUGCAUAAAAGUGGCGGUCAGAAACUGAUCAAUAUGGCCGGACAUGGCUUCAGCUUUGUCUUCCUGUCUCAGGACCUCCAACAGAGGAUUGAGCAUCA"}, "B8": {"name": "89236039_89237110_928_3pUTR_ENSG00000065243_ENST00000370521|human|control|control (ssRNA)", "RNA": "GGGAGUUCUACAGUCCGACGAUCGGUUUUGCAUUAUCAAAAGCCAAUUCAUUAGUCUGGACUGCCUGAAGAAUCUGCAUUCGUAUGACUUCUAUUUUUGUCUUGCUGUCCUGGAGCAGUUGCUGAGCUGUACCAUGGAGUUUCCAACAGAGGAUUGAGCAUCA"}, "B9": {"name": "chr17:56552419:56552420:-_ENSMUSG00000013236_ENSMUST00000086828|mus_mus|mus_mus_mus_hu_False|8_48 (ssRNA)", "RNA": "GGGAGUUCUACAGUCCGACGAUCAAAAAAUACACUAUUUAAAAAAAAUGAAAUGUCACGGGAUACAGUUACACUGAGAGUUUUAAAAAAAAAUAAGAUUCUGGUCCCAGCCCAGUGUCCCCAGGCUGAGUGCGGAAGAGGAGCCAACAGAGGAUUGAGCAUCA"}, "B10": {"name": "chr17:56552419:56552420:-_ENSMUSG00000013236_ENSMUST00000086828|mus_mus|mus_mus_mus_hu_False|8_98 (ssRNA)", "RNA": "B9 RNA with U38A, U39A, A88G, A92G, U93C, A94U, A95G"}, "B11": {"name": "chr17:56552419:56552420:-_ENSMUSG00000013236_ENSMUST00000086828|mus_mus|mus_mus_mus_hu_False|1_98 (ssRNA)", "RNA": "GGGAGUUCUACAGUCCGACGAUCAAAAAAUACACUAUAAAAAAAAAAUGAAAUGUCACGGGAUACAGUUACACUGAGAGUUUUAAAAGAAAGCUGGAUUCUGGUCCCAGCCCAGUGUCCCCAGGCUGCAGAGCGGGGCAGAGGCAACAGAGGAUUGAGCAUCA"}, "B12": {"name": "chr17:56552419:56552420:-_ENSMUSG00000013236_ENSMUST00000086828|mus_hu|FALSE|FALSE (ssRNA)", "RNA": "B11 RNA with A38U, A39U, C138A, A139G, G143C"}, "B13": {"name": "chr17:56552419:56552420:-_ENSMUSG00000013236_ENSMUST00000086828|mus_mus|mus_mus_mus_hu_False|98_98 (ssRNA)", "RNA": "B11 RNA with C138A, A139G, G143C"}, "B14": {"name": "chr5:145543945:145543946:-_ENSG00000133706_ENST00000545646|hu_hu|hu_hu_hu_mus_True|1_8 (ssRNA)", "RNA": "GGGAGUUCUACAGUCCGACGAUCCUGAACGGCCAGUGGUGGGAAAUAAUCAAGCCAGUGCUCUGCUUCAGAAAACUUCACUAUGUCGUCAUCAGAGAGCCCAAGGGAUUUCAUAAUGUCCCACUGGUAUUUAGAAGAUCCAGCCAACAGAGGAUUGAGCAUCA"}, "B15": {"name": "chr8:74858975:74858976:-_ENSG00000154582_ENST00000284811|hu_hu|FALSE|FALSE (ssRNA)", "RNA": "GGGAGUUCUACAGUCCGACGAUCAACCUUGUACGUAAAAUACAUGCAUACUUUCGAUAGCACAUGUGAAGGUAUCUCUCUAAAAUUGACCUCAUUGGUUUCGUUCUCAGCAAACUGACCUGGGCCACUCAACAUGGCUUUUAUCAACAGAGGAUUGAGCAUCA"}, "B16": {"name": "chr11:100882373:100882374:+_ENSMUSG00000019302_ENSMUST00000044721|mus_mus|mus_mus_mus_hu_True|38_68 (ssRNA)", "RNA": "GGGAGUUCUACAGUCCGACGAUCUUCCUGGUUUGUGUUGAUUUCCUUCAGUUCAUUUUCAAUCUUCUCGAAAUUGGCCUCUAAGUCAAUCAUGUCCCGAGGGAAGGGAACCUCUGGGUUUUCACCGGUGUCCAUAAUCGGAAUCAACAGAGGAUUGAGCAUCA"}, "B17": {"name": "chr17:56552419:56552420:-_ENSMUSG00000013236_ENSMUST00000086828|mus_mus|mus_mus_mus_hu_False|58_98 (ssRNA)", "RNA": "B11 RNA with G77C, G79C, U81A, C138A, A139G, G143C"}, "B18": {"name": "chr17:56552419:56552420:-_ENSMUSG00000013236_ENSMUST00000086828|mus_mus|mus_mus_mus_hu_False|58_58 (ssRNA)", "RNA": "B11 RNA with A38U, A39U, G77C, G79C, U81A, C138A, A139G, G143C"}, "B19": {"name": "chr2:4828950:4828951:+_ENSMUSG00000026662_ENSMUST00000115019|mus_mus|motif|central (ssRNA)", "RNA": "GGGAGUUCUACAGUCCGACGAUCAAAAUCUAGUCUCCCCCAAUAAAUUGUAUUUUAGGCAAAAUCCUCCCAAAUGCUUCGGAAAUAAUACUAAAAAGGGCAUCUGAUUAUACAAGAGCAAUUAAAAAAAUUAAAUAUUUAUUUCAACAGAGGAUUGAGCAUCA"}, "B20": {"name": "105548853_105553245_153_3pUTR_ENSMUSG00000068798_ENSMUST00000090678|mouse|control|control (ssRNA)", "RNA": "GGGAGUUCUACAGUCCGACGAUCAUUUUUCAACAAAAAUCCCCUGAACAAACUGAACUGUCAGAGCAGACUUCCCCACGCCUCCUGAACCAAGGACUACUAGCUUGUACUCACGCAUGAUGCGCUCUGUUUAAAUAUUGACAACAACAGAGGAUUGAGCAUCA"}, "B21": {"name": "chr16:14299702:14299703:-_ENSMUSG00000022677_ENSMUST00000023357|mus_mus|motif|central (ssRNA)", "RNA": "GGGAGUUCUACAGUCCGACGAUCCUCAAUUCAGAGUCCCUCUCCCCAAAUGACUCUAGCUUGUAUCAAGUUGAUAUAAAACGGGCCAGGGCAGGCAAUAAUAAUUCAGGUAUUUUUUAAAAAAUCAAACUUCAUAUAAAUUAACAACAGAGGAUUGAGCAUCA"}, "B22": {"name": "chr2:4828950:4828951:+_ENSMUSG00000026662_ENSMUST00000115019|mus_mus|FALSE|FALSE (ssRNA)", "RNA": "B19 RNA with G80U, G81A"}, "B23": {"name": "chr16:14299702:14299703:-_ENSMUSG00000022677_ENSMUST00000023357|mus_mus|FALSE|FALSE (ssRNA)", "RNA": "B21 RNA with G82U, G83A"}, "B24": {"name": "75889693_75893847_892_3pUTR_ENSG00000185009_ENST00000355264|human|control|control (ssRNA)", "RNA": "GGGAGUUCUACAGUCCGACGAUCCAGAUAGUUUAAUGCAAGCAUCAAUGACCCCCUGAAUUUCUGCAAAGACUGUAGAUCCUGAUUUAUCUAUAAUUGCGUCUAUUUCUUCAACAACAUCAAAAUAGGCUUCAUUGUUUGUGUCAACAGAGGAUUGAGCAUCA"}, "B25": {"name": "chr10:112362630:112362631:-_ENSMUSG00000074748_ENSMUST00000099276|mus_mus|motif|central (ssRNA)", "RNA": "GGGAGUUCUACAGUCCGACGAUCGGAUUACUUAUUAAAAAAUAAGAAUCUCCAAAACAAAGGACAGUGGUGAAUUUCAAACGGCCCUCCCCCAAUGAUCCCAGCAUGCGAUAAUGCCAGGUAGUGGCCCCUGGGCAUGCGAUGCAACAGAGGAUUGAGCAUCA"}}, "note": "Numbering of substitutions follows the chain as printed. In all, about 24,000 sequences were measured (“enrichment r”: median about 0.99, highest 2% from about 3.7 on). For the sample, the highest values were picked, then their nearest neighbours and some sequences at random."}
{"molecular_target": "T1, UNK ZnF1-3 (human, UniProt Q9C0B0 31-174)", "T1 sequence": "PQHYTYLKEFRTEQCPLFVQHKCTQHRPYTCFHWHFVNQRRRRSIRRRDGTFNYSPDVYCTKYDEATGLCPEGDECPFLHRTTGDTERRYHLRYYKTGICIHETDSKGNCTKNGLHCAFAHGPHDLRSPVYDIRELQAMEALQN", "experiment": "nsRBNS (natural sequence RNA bind-n-seq); RBNS binding buffer (assumed for nsRBNS): 25 mM Tris pH 7.5, 150 mM KCl, 3 mM MgCl2, 0.01% Triton X-100, 500 ug/ml BSA, 20 U/ml SUPERase-In, 4 C; UNK is unkempt and MSI1 is Musashi-1; names of the RNAs are library labels; protein concentration not given here; high values mean tight binding", "units": {"binding signal": "enrichment R"}}
{"binder": "B1", "binding signal": 3.67}
{"binder": "B2", "binding signal": 5.74}
{"binder": "B3", "binding signal": 1.7}
{"binder": "B4", "binding signal": 1.04}
{"binder": "B5", "binding signal": 1.51}
{"binder": "B6", "binding signal": 4.62}
{"binder": "B7", "binding signal": 0.637}
{"binder": "B8", "binding signal": 0.571}
{"binder": "B9", "binding signal": 6.71}
{"binder": "B10", "binding signal": 5.52}
{"binder": "B11", "binding signal": 5.8}
{"binder": "B12", "binding signal": 3.32}
{"binder": "B13", "binding signal": 4.54}
{"binder": "B14", "binding signal": 1.44}
{"binder": "B15", "binding signal": 0.5}
{"binder": "B16", "binding signal": 0.443}
{"binder": "B17", "binding signal": 8.92}
{"binder": "B18", "binding signal": 3.59}
{"binder": "B19", "binding signal": 14.3}
{"binder": "B20", "binding signal": 1.18}
{"binder": "B21", "binding signal": 3.78}
{"binder": "B22", "binding signal": 4.12}
{"binder": "B23", "binding signal": 3.28}
{"binder": "B24", "binding signal": 0.939}
{"binder": "B25", "binding signal": 0.719}
